TRPML1 blocker – inhibitors of human TRPML1 channel | TRPML1-inducible cells, Ca2+ dye fluorescence, FDSS; stronger effect = lower value; inhibition of EC80 agonist-evoked calcium signal | activity change, negative = inhibition, % (concentration not given with the values) | 0.02% of 390,000 active | Q9GZU1 | AID 624415; in the data active = activity change below about -50%; inconclusive = between about -30% and that limit;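 note: stimulus is agonist 54-4 at its EC80 concentration; % is set by controls: 0 for no effect and ±100 for the full control effect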
Target sequence (Q9GZU1 whole entry, looked up): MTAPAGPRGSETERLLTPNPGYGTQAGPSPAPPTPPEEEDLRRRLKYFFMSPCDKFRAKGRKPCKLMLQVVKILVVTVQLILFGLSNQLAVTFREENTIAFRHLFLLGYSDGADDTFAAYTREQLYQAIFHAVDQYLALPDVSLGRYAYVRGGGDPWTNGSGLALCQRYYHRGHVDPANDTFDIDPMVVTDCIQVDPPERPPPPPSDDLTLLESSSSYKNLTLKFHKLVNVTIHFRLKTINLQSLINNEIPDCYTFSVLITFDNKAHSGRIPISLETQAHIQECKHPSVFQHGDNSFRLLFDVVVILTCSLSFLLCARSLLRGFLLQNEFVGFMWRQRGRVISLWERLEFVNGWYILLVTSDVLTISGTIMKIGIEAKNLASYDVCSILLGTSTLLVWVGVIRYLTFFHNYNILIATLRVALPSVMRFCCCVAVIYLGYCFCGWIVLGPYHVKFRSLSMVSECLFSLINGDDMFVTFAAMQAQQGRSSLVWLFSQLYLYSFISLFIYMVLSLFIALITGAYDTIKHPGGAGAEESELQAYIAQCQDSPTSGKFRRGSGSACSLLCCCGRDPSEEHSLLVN
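TRPML1-DL cells, Tet-induced overnight (~16 h, 37 °C) at 1,500 cells/well, were loaded with Ca8 no-wash dye plus quencher for 45-90 min at room temperature. Compounds were pinned during FDSS kinetic reading; agonist 54-4 at EC80 (4 uM final) then added.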
TRPV1 agonist – activates the human vanilloid receptor TRPV1 | TRPV1-expressing cells, Fluo-8 calcium influx, agonist mode | activation, % at 8.33 µM | 0.19% of 320,000 active | AID 540275; in the data active = activation above about 80%; inconclusive = between about 30% and that limit; note: 0% is about no effect
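TRPV1-expressing cells were cultured overnight at 35.5C and loaded with Fluo-8 calcium dye for 40 to 90 min at room temperature. After a 10 s baseline, compound was added and calcium influx was read kinetically for 3 min (ex 480/em 520 nm).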
TRPV1 potentiator – enhances activation of the human vanilloid receptor TRPV1. Q8NER1. TRPV1-expressing cells, Fluo-8 calcium influx, capsaicin EC20 potentiation. potentiation, % at 8.33 µM. 0.02% of 320,000 active; in the data active = potentiation above about 80%; inconclusive = between about 30% and that limit; note: 0% is about no effect
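Cells expressing TRPV1 were dye-loaded with Fluo-8 and read kinetically: 10 s baseline, 3 min after compound (agonist portion), then 2 min after EC20 capsaicin (allosteric enhancer portion). Calcium-bound dye fluorescence at 480/520 nm.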
TRPML1 ag – agonists of human TRPML1 channel. TRPML1-expressing cells, Ca2+ dye fluorescence, FDSS. activation, % (no concentration beside the values). 0.12% of 410,000 active. AID 624414; in the data active = activation above about 50%; inconclusive = mostly about 30% to 49%; note: 0% is about no effect
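Agonist activity was taken from a 110 s kinetic Ca2+ dye read on the FDSS after pinning compounds onto TRPML1-DL cells. The cells were seeded at 1,500/well with Tet inducer, incubated about 16 h, then dye-loaded at room temperature.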
Starred values were filed as active, the others as inactive. Compounds with a hit are over-represented: about 0.31% of the library has one in this group of screens.

`CCN1CCN(C(=O)c2cnn(-c3cccc(Cl)c3)c2C2CCN(C(=O)OC(C)(C)C)CC2)CC1` gave TRPML1 blocker 4 and TRPML1 ag 1.
Screening O=C(NC(=S)NNC(=O)c1cccs1)c1ccccc1 returned TRPML1 blocker -10, TRPV1 agonist -2, TRPV1 potentiator 1 and TRPML1 ag 0.
Screening CCN(CC)c1ccc(C(=O)NNC(=O)CCl)cc1 returned TRPML1 blocker 27, TRPV1 agonist -9, TRPV1 potentiator 123* and TRPML1 ag 0.
For CC(C)(C)[C@H]1CCC(=O)N(CCSc2ccc(Br)cc2)CC1 the results were TRPML1 ag 0.
CCN1/C(=C/C(C)=O)Sc2ccc(OC)cc21 was read as TRPML1 blocker 19, TRPV1 agonist -2, TRPV1 potentiator -10 and TRPML1 ag -1.
CC(C)(C)n1nnnc1C(c1ccccc1)N1CCN(c2c(Cl)cncc2Cl)CC1 (configuration not stated) was read as TRPML1 ag 52*.
`CCOC(=O)/C=C1\CN(Cc2ccc(OC)cc2)S(=O)(=O)c2ccc(C(F)(F)F)cc21` gave TRPML1 ag 0.
`COc1cc2c(C(=O)N3CCOCC3)c(CSc3ccccc3)n(C)c2cc1Br` gave TRPML1 blocker 74, TRPV1 agonist inconclusive, TRPV1 potentiator 102* and TRPML1 ag 6.
Screening COc1ccc(N(C)S(=O)(=O)c2ccc(C)cc2)c([N+](=O)[O-])c1 returned TRPML1 blocker 14, TRPV1 agonist 15, TRPV1 potentiator -5 and TRPML1 ag 3.
CC(C)c1ccc(NC(=O)c2cccc(Br)c2)cc1 was read as TRPML1 blocker -14, TRPV1 agonist 93*, TRPV1 potentiator 6 and TRPML1 ag -1.
`CC(C)C(=O)Nc1ccc(C(=O)CN2C(=O)NC3(CCOc4ccccc43)C2=O)cc1` (configuration not stated) gave TRPML1 blocker -6, TRPV1 agonist 91*, TRPV1 potentiator 24 and TRPML1 ag 0.
O=C(NCC1COc2ccccc2O1)c1cccs1 (configuration not stated) was read as TRPML1 blocker -9, TRPV1 agonist 19, TRPV1 potentiator -12 and TRPML1 ag 0.
For S=c1[nH]nc(-c2ccccn2)n1/N=C/c1ccc(Cl)c(Cl)c1 the results were TRPML1 blocker 9, TRPV1 agonist 1, TRPV1 potentiator 26 and TRPML1 ag 0.
Screening O=C(CSc1nc2c([nH]c3ccccc32)c(=O)n1-c1ccccc1)Nc1ccccc1C(F)(F)F returned TRPML1 blocker 2 and TRPML1 ag -1.
NS(=O)(=O)c1ccc(NC(=O)c2ccc(-c3ccccc3)cc2)cc1 was read as TRPML1 blocker 0, TRPV1 agonist -2, TRPV1 potentiator 12 and TRPML1 ag 1.
Screening O=C(COC(=O)C12CC3CC(CC(Cl)(C3)C1)C2)Nc1ccc2[nH]c(=O)[nH]c2c1 returned TRPML1 blocker 0, TRPV1 agonist inconclusive, TRPV1 potentiator -11 and TRPML1 ag 0.
`O=C1C[C@H]2C=CCc3cccc(c32)CN1Cc1ccc(Cl)cc1` gave TRPML1 ag 0.
`Cc1ccc(NC(=O)CN2C(=O)COc3ccc(S(=O)(=O)N4CCCCCC4)cc32)cc1Cl` gave TRPML1 blocker -1 and TRPML1 ag -1.
For CCOc1ccc(C(=O)NCCc2csc(-c3ccc(C(F)(F)F)cc3)n2)cc1OCC the results were TRPML1 blocker -14 and TRPML1 ag 3.
For CCCc1nn2c(=O)cc(COC(=O)c3cccc(NC(=O)CCc4ccccc4)c3)nc2s1 the results were TRPML1 blocker -62* and TRPML1 ag 2.
`CC(C)(C)n1ncc2c(=O)n(Cc3cccc(C(F)(F)F)c3)cnc21` gave TRPML1 blocker 0 and TRPML1 ag 1.
Cn1cc(/C=C/c2ccc3ccccc3n2)c2ccccc21 was read as TRPML1 ag 9.
`Cc1nc(N2CCN(c3ccccn3)CC2)c2c(C)c(C(=O)Nc3ccc(Br)cc3C)sc2n1` gave TRPML1 blocker 1, TRPV1 agonist -2, TRPV1 potentiator 11 and TRPML1 ag 55*.
COC(=O)c1c(C(=O)OC)c(-c2ccccc2)n2c1CS(=O)C2 (configuration not stated) was read as TRPML1 blocker 34, TRPV1 agonist -7, TRPV1 potentiator 92* and TRPML1 ag 1.
O=C(CSc1ccc(Br)cc1)N1CCOCC1 was read as TRPML1 blocker 4, TRPV1 agonist 80*, TRPV1 potentiator -31 and TRPML1 ag 0.
For COc1ccc(C(=O)Nc2nc3ccccc3s2)cc1 the results were TRPML1 blocker -1, TRPV1 agonist 96*, TRPV1 potentiator -2 and TRPML1 ag 4.
`Cc1cccc(N2CCN(C(=O)c3ccccn3)CC2C)c1` (configuration not stated) gave TRPML1 blocker 5, TRPV1 agonist inconclusive, TRPV1 potentiator -23 and TRPML1 ag -1.
CCC(C)(C)C1CCC(NC(=O)c2ccc(S(=O)(=O)N3CCOCC3)cc2)CC1 (configuration not stated) was read as TRPML1 blocker 20, TRPV1 agonist 80*, TRPV1 potentiator -4 and TRPML1 ag 2.
Screening O=C(c1cc(-c2ccc(Br)cc2)on1)N1CCOCC1 returned TRPML1 blocker -5, TRPV1 agonist 99*, TRPV1 potentiator -17 and TRPML1 ag 0.
CCCC(c1nnnn1Cc1cccs1)N1CCN(c2nc3ccccc3s2)CC1 (configuration not stated) was read as TRPML1 blocker -18, TRPV1 agonist -2, TRPV1 potentiator inconclusive and TRPML1 ag 61*.
`O=S1(=O)CCO[C@H]2CCCC[C@@H]2N1Cc1ccccc1F` gave TRPML1 ag -1.
For Cc1[nH]c2ccccc2c1C(=O)C(=O)NC1CC1 the results were TRPML1 blocker 5, TRPV1 agonist 82*, TRPV1 potentiator -3 and TRPML1 ag 0.
CC(C)(C)c1ccc(C(=O)Nc2ccc3c(c2)C(=O)NC3=O)cc1 was read as TRPML1 blocker -5, TRPV1 agonist 86*, TRPV1 potentiator -11 and TRPML1 ag 0.
Cc1nc(N2CCCCC2)c2c(C)c(C(=O)Nc3ccccc3C(F)(F)F)sc2n1 was read as TRPML1 blocker 4, TRPV1 agonist 89*, TRPV1 potentiator -21 and TRPML1 ag 1.
For Cc1ccc(NC(=O)c2ccc3c(c2)OCO3)cc1Cl the results were TRPML1 blocker -6, TRPV1 agonist 83*, TRPV1 potentiator -11 and TRPML1 ag -1.
Screening Cc1nn(Cc2ccc(Cl)cc2)c(C)c1NC(=O)CCCn1nc(C)c([N+](=O)[O-])c1C returned TRPML1 blocker 7, TRPV1 agonist 93*, TRPV1 potentiator 6 and TRPML1 ag 2.
For CCN(CC)c1ccc2cc(C=O)c(=O)oc2c1 the results were TRPML1 blocker -22, TRPV1 agonist inconclusive, TRPV1 potentiator -3 and TRPML1 ag 113*.
Cc1cccc(C(C)n2nnc3ccccc32)c1O (configuration not stated) was read as TRPML1 blocker -6, TRPV1 agonist 12, TRPV1 potentiator 86* and TRPML1 ag 0.
For COc1ccc(NC(=O)N2CCCC2)cc1OC the results were TRPML1 blocker -10, TRPV1 agonist -3, TRPV1 potentiator 10 and TRPML1 ag 0.

Source: PubChem (National Center for Advancing Translational Sciences (NCATS))
